Results on ten compounds are retold here after PubChem BioAssay.

Where “and” joins values, the source holds several entries; their conditions need not be identical. Equal entries are not always repeated. Calls of active or inactive are those of the source.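 The calls were made as follows, unless noted: active = inhibition at or above 50% relative to wild type and mutant plate controls; inactive = inhibition below 50%.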

The nature of experiment [1]: reduction of polyQ htt aggregates in cells – imaging, exon1htt(103Q)mCFP cells, high-content imaging, primary screen (AID 483;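 active = visual image review flags a hit and inhibition of aggregation exceeds 20%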;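 also: compound exposure lasted 3 days before fixation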;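 as to nuclei count: percent of the per-plate median nuclei count of sample wells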). As to conditions: exon1htt(103Q)mCFP cell line, aggregate imaging, at 2 µM; inhibition of aggregation: stronger effect = higher value; nuclei count: measured here: cell count, toxicity.
Experiment [2] is described as follows: endothelial E-selectin expression blockers – imaging, HUVEC, immunofluorescence, MLSMR starter and 10KST1 sets, primary screen (AID 487;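 active = visually confirmed hit in the image check and inhibition above 20%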;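 as to inhibition: signal is fraction of cell area covered by stained E-selectin grains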;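 as to nuclei count: 100% = median nuclei count of all wells on the same plate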). Conditions: HUVEC TNFalpha-induced E-selectin immunofluorescence imaging, at 2 µM; inhibition: stronger effect = higher value; nuclei count: measured here: cell number, toxicity.
Experiment [3] in a line: Primary imaging screen for DUSP6 inhibitors that restore phospho-Erk in transfected HeLa cells, chemical complementation (AID 609;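 active = compounds giving at least 50% inhibition in the cell-based MKP-3 phosphatase rescue imaging test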;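 as to inhibition: phospho-Erk level distribution per well compared with pooled transfected vehicle control wells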). Conditions: HeLa MKP-3 transfected, phospho-Erk imaging KS statistic, at 10 µM, cells stimulated with TPA for 15 min.
The target of experiment [4] is Dual specificity protein phosphatase 6 (Homo sapiens) (UniProt Q16828). The experiment is described as above. Conditions: HeLa MKP-3 transfected, phospho-Erk imaging KS statistic; at 10 µM; stronger effect = higher value; cells stimulated with TPA for 15 min.
Dual specificity protein phosphatase 6 (Homo sapiens), sequence (Q16828 whole entry, looked up): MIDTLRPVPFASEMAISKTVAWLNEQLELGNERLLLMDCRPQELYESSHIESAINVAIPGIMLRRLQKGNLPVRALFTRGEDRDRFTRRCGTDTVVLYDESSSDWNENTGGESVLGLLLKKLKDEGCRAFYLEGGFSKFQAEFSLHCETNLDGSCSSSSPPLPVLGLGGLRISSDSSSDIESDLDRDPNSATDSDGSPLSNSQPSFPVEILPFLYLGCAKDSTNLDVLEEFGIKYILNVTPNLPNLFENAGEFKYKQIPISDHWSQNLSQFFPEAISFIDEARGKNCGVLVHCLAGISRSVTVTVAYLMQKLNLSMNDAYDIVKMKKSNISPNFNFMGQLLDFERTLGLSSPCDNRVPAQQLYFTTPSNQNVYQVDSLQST
The target in experiment [5] is Voltage-gated potassium channel subunit beta-2 (Rattus norvegicus) (UniProt P62483). The experiment can be described thus: inhibitors of rat Kvbeta2 reductase activity – biochemical, NADPH fluorescence, primary screen (AID 622;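 active = fluorescence slope higher than the sample average by over 3 SD, cut at about -0.22 in these data, passing the limit was not always enough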;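 also: slope of raw intensity against log time taken from 70 to 1610 s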). As to conditions: recombinant KvBeta, 4-cyanobenzaldehyde reduction, at 10 µM, stronger effect = higher value.
Voltage-gated potassium channel subunit beta-2 (Rattus norvegicus), sequence (P62483 whole entry, looked up): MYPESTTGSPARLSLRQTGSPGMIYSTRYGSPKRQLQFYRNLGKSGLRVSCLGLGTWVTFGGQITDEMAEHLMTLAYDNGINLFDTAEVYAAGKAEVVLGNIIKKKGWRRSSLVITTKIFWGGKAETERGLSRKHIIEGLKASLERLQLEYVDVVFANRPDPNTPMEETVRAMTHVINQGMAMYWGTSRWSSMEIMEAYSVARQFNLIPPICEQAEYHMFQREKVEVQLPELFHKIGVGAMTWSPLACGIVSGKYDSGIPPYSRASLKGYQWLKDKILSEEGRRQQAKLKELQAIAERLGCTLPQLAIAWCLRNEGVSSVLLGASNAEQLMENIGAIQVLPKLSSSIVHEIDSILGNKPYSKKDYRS
Experiment [6] shares this target. The experiment can be described thus: enhancers of rat Kvbeta2 NADPH turnover – biochemical, NADPH fluorescence, primary screen (AID 623;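 active = NADPH fluorescence slope more negative than the mean of all samples by about 3 SD, 99.7% confidence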;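 also: fluorescence intensity change per second fitted from 20 to 320 s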). As to conditions: Recombinant KvBeta, NADPH fluorescence decrease slope, 10 min; at 10 µM; stronger effect = lower value.
Experiment [7] deals with Alpha-2C adrenergic receptor (Homo sapiens) (UniProt P18825). The experiment is described as follows: compounds altering alpha2C-coupled GIRK flux – cell-based, HEK293 alpha2C/GIRK1/2, thallium flux, primary screen (AID 624;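 active = fluorescence slope after compound addition differing from the mean of all screened samples at 99.7% confidence, in either direction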;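 also: slope of fluorescence ratio to pre-addition baseline per second over 15 to 24 s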). Conditions: thallium flux BTC fluorescence, at 10 µM, actives lie on both sides.
Alpha-2C adrenergic receptor (Homo sapiens), sequence (P18825 whole entry, looked up): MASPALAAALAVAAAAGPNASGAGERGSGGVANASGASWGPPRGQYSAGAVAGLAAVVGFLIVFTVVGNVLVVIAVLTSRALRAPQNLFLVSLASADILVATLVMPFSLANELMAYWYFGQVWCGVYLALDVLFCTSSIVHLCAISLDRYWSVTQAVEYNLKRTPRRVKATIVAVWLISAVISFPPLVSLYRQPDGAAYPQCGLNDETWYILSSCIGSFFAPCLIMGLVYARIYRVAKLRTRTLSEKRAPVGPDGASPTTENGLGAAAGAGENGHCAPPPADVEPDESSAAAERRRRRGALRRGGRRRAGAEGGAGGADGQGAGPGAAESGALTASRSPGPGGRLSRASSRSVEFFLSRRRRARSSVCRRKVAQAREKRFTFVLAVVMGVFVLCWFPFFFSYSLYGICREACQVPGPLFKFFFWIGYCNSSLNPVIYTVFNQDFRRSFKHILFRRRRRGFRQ
Experiment [8] in a line: inhibitors of larval lipid processing in zebrafish, primary screen, whole organism, PED6 fluorescence, gall bladder and intestine (AID 686;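 active = a full or partial loss of lipid-probe fluorescence in the fish gall bladder, intestine or both, judged by eye; inactive = no fluorescence loss, or compound toxic to the fish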;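 also: larvae 5 to 7 days old with five fish per well; signal comes from phospholipase A2 cleavage of quenched PED6 carried via bile; overnight exposure to compound and PED6 before scoring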). As to conditions: Zebrafish larvae PED6 lipid processing, fluorescence scoring; screened at 20 µM (by protocol).
Experiment [9] in a line: loss of swimming-algae plug formation – whole organism, Chlamydomonas reinhardtii, WT vs cilia-less mutant, absorbance, 96-well, primary screen (AID 463189).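 Also: 0% = wild type cc124 cells in DMSO and 100% = ciliumless bld1 mutant cells.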 As to conditions: Chlamydomonas reinhardtii gravitaxis, OD600 absorbance, 2 days; at 10 µM; stronger effect = higher value.
Experiment [10] can be described thus: blockers of RIG-like receptor reporter activation – cell-based, Sendai virus stimulus, luciferase, 10K MLSCN set, TLR/RLR signaling modifier project, primary screen (AID 602276;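 active = inhibition at or above 50% at 10 µM; inactive = inhibition below 50%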;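 also: firefly luciferase from ISG56 promoter only with Renilla not read in this screen; 0% = Sendai virus plus DMSO and 100% = medium plus DMSO without virus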). Conditions: HEK293 RL24 IRF3 luciferase reporter, at 10 µM, stronger effect = higher value. A general note: A reporter such as luciferase makes a cellular process visible.
Experiment [11] can be described thus: TLR3 IRF3 reporter activation blockers – cell-based, poly I:C stimulus, luciferase, 10K MLSCN set, primary screen (AID 602277;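 active = inhibition of the reporter signal at or above 50%; inactive = inhibition below 50%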). As to conditions: HEK293-TLR3 RL24 IRF3 luciferase reporter, at 10 µM, stronger effect = higher value.
Setting [12] is: measured here: cell density z-score.
Where [13] appears, read: measured here: nuclear c-Myc green intensity z-score.
Where [14] appears, read: measured here: nuclear pErk red intensity z-score, stronger effect = higher value.

One may read the inhibition as the drop in the measured response relative to a control, in per cent. Turning to `COc1ccc(CN(CCN(C)C)c2ccccn2)cc1`, in experiment [1], the inhibition of aggregation was -1.2% (inactive). Further, the results for the nuclei count in experiment [1] and in experiment [2] were 105% and 113%, respectively. Also, the inhibition in [2] was -37.9% (inactive); in [4] it was 3.45% (inactive); in experiment [9], 3.64% (inactive) and 20.5% (inactive); in experiment [10], 16.8% (inactive); in experiment [11] it was 30.1% (inactive). Further, the z-score in experiment [3] (setting [12]) was -0.442; in [3] (setting [13]), -0.558; in [3] (setting [14]), 1.54. Moreover, the fluorescence slope in experiment [5] was -0.507 (inactive). Also, the NADPH fluorescence slope in [6] is 9.4e-06 (inactive). Besides, the slope in [7] was 0.00533 (inactive). Further, in experiment [8], the call was inactive.
As for `CC1CCc2cc(F)cc3c(=O)c(C(=O)O)cn1c23` (stereo not given), the inhibition of aggregation in [1] is 3.7% (inactive). The nuclei count was 100% in experiment [1] and 114% in [2]. The inhibition is -103% (inactive) in experiment [2]; 13.3% (inactive) in experiment [4]; -5.13% (inactive) in experiment [9]; 9.82% (inactive) in experiment [10]; 32.9% (inactive) in experiment [11]. Further, the z-score is -0.137 in experiment [3] (setting [12]), -0.228 in [3] (setting [13]) and 0.466 in experiment [3] (setting [14]). Moreover, the fluorescence slope in experiment [5] was -0.526 (inactive). Also, the NADPH fluorescence slope in experiment [6] was -7.5e-05 (inactive). The slope in [7] was 0.00491 (inactive). Further, the outcome in experiment [8] was inactive.
Take `Cc1cc(C(C)(C)C)c(O)c(C)c1CC1=NCCN1`: the inhibition of aggregation in experiment [1] is 2.2% (inactive). Besides, the nuclei count was 87.4% in [1] and 134% in [2]. In addition, the inhibition in experiment [2] was -50.7% (inactive); in experiment [4], -2.29% (inactive); in experiment [9], 6.18% (inactive) and -2.62% (inactive); in experiment [10], 16.9% (inactive); in [11] it was 24.3% (inactive). Also, the z-score is 0.182 in [3] (setting [12]), 0.896 in [3] (setting [13]) and -0.366 in experiment [3] (setting [14]). Moreover, the fluorescence slope in experiment [5] is -0.367 (inactive). Also, the NADPH fluorescence slope in experiment [6] was -2.8e-05 (inactive). Besides, the slope in [7] is 0.00482 (inactive). Moreover, the compound was classed as inactive in experiment [8].
As to `CCn1cc(C(=O)O)c(=O)c2cnc(N3CCNCC3)nc21`, the inhibition of aggregation in experiment [1] was 1.6% (inactive). For the same compound, the nuclei count in [1] was 108%; in experiment [2] it was 127%. Moreover, the inhibition in experiment [2] is -26.1% (inactive); in experiment [4], 14.6% (inactive); in experiment [9] it was -9.24% (inactive); in experiment [10], 4.06% (inactive); in [11] it was 33.1% (inactive). Further, the results for the z-score in [3] (setting [12]), in [3] (setting [13]) and in experiment [3] (setting [14]) were 0.597, 0.614 and 0.576, respectively. For the same compound, the fluorescence slope in [5] is -0.512 (inactive). For the same compound, the NADPH fluorescence slope in experiment [6] is -1.1e-05 (inactive). Also, the slope in [7] was 0.00483 (inactive). Also, the compound was classed as inactive in experiment [8].
For the compound `CN(C)CCCN1c2ccccc2Sc2ccc(C(F)(F)F)cc21`, the inhibition of aggregation in [1] was 12.5% (inactive). Moreover, the nuclei count came to 99.9% in experiment [1] and 95.5% in [2]. Further, the inhibition was -14.6% (inactive) in [2]; 13.3% (inactive) in experiment [4]; 81.9% (active) and 163% (active) in experiment [9]; 18% (inactive) in [10]; 38.3% (inactive) in experiment [11]. Also, the z-score was -0.783 in [3] (setting [12]), 0.801 in experiment [3] (setting [13]) and -0.407 in experiment [3] (setting [14]). The fluorescence slope in [5] is -0.487 (inactive). Further, the NADPH fluorescence slope in experiment [6] was -8.7e-05 (inactive). For the same compound, the slope in experiment [7] was 0.00341 (inactive). Also, in experiment [8], the compound was called inactive.
Take `CCC(=O)O[C@]1(C(=O)CCl)[C@@H](C)C[C@H]2[C@@H]3CCC4=CC(=O)C=C[C@]4(C)[C@@]3(F)[C@@H](O)C[C@@]21C`: the inhibition of aggregation in experiment [1] is -20.8% (inactive). Besides, the results for the nuclei count in experiment [1] and in [2] were 56.7% and 116%, respectively. Moreover, the inhibition in [2] is -5.8% (inactive); in experiment [4] it was 3.45% (inactive); in experiment [9], 18.1% (inactive); in experiment [10] it was -10.2% (inactive); in experiment [11] it was -4.89% (inactive). The z-score in experiment [3] (setting [12]) is -0.246; in [3] (setting [13]), 0.687; in [3] (setting [14]), 0.17. Besides, in [5], the fluorescence slope is -0.528 (inactive). Moreover, the NADPH fluorescence slope in experiment [6] was -3.3e-05 (inactive). For the same compound, in experiment [7], the slope was 0.00421 (inactive). In addition, the compound was classed as inactive in [8].
For the compound `CC(=O)Nc1c(I)c(NC(C)=O)c(I)c(C(=O)O)c1I`, the inhibition of aggregation in [1] is 21.1% (inactive). Moreover, the figures for the nuclei count in experiment [1] and in [2] were 102% and 126%, respectively. The inhibition in experiment [2] is -43.7% (inactive); in [4] it was 11.3% (inactive); in experiment [9] it was 0.515% (inactive); in experiment [10] it was -2.38% (inactive); in experiment [11] it was 5.34% (inactive). Further, the z-score in experiment [3] (setting [12]) was 0.431; in experiment [3] (setting [13]) it was 0.292; in experiment [3] (setting [14]), -0.145. The fluorescence slope in [5] is -0.491 (inactive). Besides, the NADPH fluorescence slope in experiment [6] is -2.1e-05 (inactive). For the same compound, in experiment [7], the slope is 0.00549 (inactive). Besides, the call in [8] was inactive.
Consider `COc1ccc2c(c1)c(CC(=O)O)c(C)n2C(=O)c1ccc(Cl)cc1`, for which, in experiment [1], the inhibition of aggregation is -23.8% (inactive). Also, the figures for the nuclei count in experiment [1] and in experiment [2] were 104% and 122%, respectively. Also, the inhibition is -69% (inactive) in experiment [2]; 16.8% (inactive) in experiment [4]; 2.25% (inactive) and -4% (inactive) in experiment [9]; 9.52% (inactive) in experiment [10]; 22.4% (inactive) in experiment [11]. In addition, the z-score in experiment [3] (setting [12]) was 0.752; in experiment [3] (setting [13]), -1.27; in experiment [3] (setting [14]), -0.74. Besides, in experiment [5], the fluorescence slope was -0.474 (inactive). Besides, in [6], the NADPH fluorescence slope is -6.7e-05 (inactive). Also, the slope in experiment [7] was 0.00463 (inactive). Moreover, the compound was called inactive in [8].
With `O=c1[nH]c2ccccc2n1CCCN1CCN(C(c2ccccc2)c2ccccc2)CC1`, in experiment [1], the inhibition of aggregation is 0% (inactive). Besides, the nuclei count amounted to 107% in experiment [1] and 123% in experiment [2]. Also, the inhibition is -139% (inactive) in [2]; 1.48% (inactive) in [4]; 0.779% (inactive) and 19.8% (inactive) in experiment [9]; 18.3% (inactive) in experiment [10]; 35.4% (inactive) in experiment [11]. Also, the figures for the z-score in experiment [3] (setting [12]), in experiment [3] (setting [13]) and in experiment [3] (setting [14]) were -0.406, -0.951 and 1.42, respectively. Besides, the fluorescence slope in experiment [5] was -0.492 (inactive). In [6], the NADPH fluorescence slope is 1.6e-07 (inactive). Also, in experiment [7], the slope was 0.00471 (inactive). The outcome in experiment [8] was inactive.
Turning to `CC1(C)O[C@@H]2C[C@H]3[C@@H]4CCC5=CC(=O)C=C[C@]5(C)[C@@]4(F)[C@@H](O)C[C@]3(C)[C@]2(C(=O)CO)O1`, the inhibition of aggregation in experiment [1] was -6.5% (inactive). The nuclei count in experiment [1] stood at 62.6%; in [2], 116%. In addition, the inhibition is -115% (inactive) in [2]; -2.46% (inactive) in experiment [4]; -13.3% (inactive) in experiment [9]; -3.36% (inactive) in experiment [10]; 10.8% (inactive) in experiment [11]. Also, the figures for the z-score in experiment [3] (setting [12]), in experiment [3] (setting [13]) and in experiment [3] (setting [14]) were 0.696, -0.511 and -0.313, respectively. Also, the fluorescence slope in [5] was -0.515 (inactive). Also, in [6], the NADPH fluorescence slope was -2.4e-05 (inactive). The slope in experiment [7] is 0.00512 (inactive). In experiment [8], the compound was called inactive.
